According to PubChem BioAssay (Tox21):
“And” between values parts separate entries of the source, which are not always exact repeats. Equal entries are not always repeated. Inconclusive results are not listed. Where a call stands in place of a potency, no number is given. The source made the active and inactive calls. The call rests on the fitted dose curve; in most records, active means well fitted curve in the direction sought with a large enough effect in the repeat runs; inconclusive means weak or mixed curves; inactive means no such curve, though single readings can be large; an effect the other way counts as inactive or inconclusive.

Legend:
[1] = A CellTox Green Cytotoxicity Assay to monitor cytotoxicity in HEK293 cells - 32 hour (AID 1224881); conditions: CellTox Green fluorescence; series mostly up to 76.8 µM; further: nearly all actives have a fitted effect of over 40% in size
Method in brief: (§1)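 HEK293 cells premixed with CellTox Green dye were seeded at 600 cells/well and left 5 h at 37 C/5% CO2 before pin transfer of 23 nL compound in DMSO. Fluorescence from dye bound to dead-cell DNA was read during 40 h treatment.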

[2] = A CellTox Green Cytotoxicity Assay to monitor cytotoxicity in HepG2 cells - 0 hour (AID 1224882); conditions: CellTox Green fluorescence; series mostly up to 76.8 µM; further: nearly all actives have a fitted effect of over 35% in size
Method in brief: (§2)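 HepG2 cells were seeded together with the CellTox Green dye at 600 cells/well, left 5 h at 37 C/5% CO2, then given compounds in DMSO. Fluorescence from dye bound to dead-cell DNA was read repeatedly over 40 h of treatment at 37 C.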

[3] = A CellTox Green Cytotoxicity Assay to monitor cytotoxicity in HepG2 cells - 32 hour (AID 1224883); conditions: CellTox Green fluorescence; series mostly up to 76.8 µM; further: nearly all actives have a fitted effect of over 50% in size
Method in brief: as §2

[4] = qHTS RealTime-Glo MT Cell Viability Assay in HepG2 cells - 16 hour (AID 1224885); conditions: RealTime-Glo luminescence; series mostly up to 76.8 µM; further: nearly all actives have a fitted effect of over 50% in size
Method in brief: (§3)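 Viability was tracked continuously by NanoLuc luminescence from prosubstrate reduced by living HepG2 cells, at successive time points over 40 h of compound exposure. Cells with reagent were preincubated 5 h at 37 °C before compound addition.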

[5] = qHTS RealTime-Glo MT Cell Viability Assay in HEK293 cells - 8 hour (AID 1224887); conditions: RealTime-Glo luminescence; series mostly up to 76.8 µM; further: nearly all actives have a fitted effect of over 50% in size
Method in brief: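 HEK293 cells mixed with RealTime-Glo reagents (NanoLuc plus cell-permeant prosubstrate) at 600 cells/well, preincubated 5 h at 37 C/5% CO2, then given 23 nL compound in DMSO. Nonlytic luminescence from viable cells was read at 0, 8, 16, 24, 32 and 40 h.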

[6] = A CellTox Green Cytotoxicity Assay to monitor cytotoxicity in HEK293 cells - 16 hour (AID 1224888); conditions: CellTox Green fluorescence; series mostly up to 76.8 µM; further: nearly all actives have a fitted effect of over 35% in size
Method in brief: as §1

[7] = qHTS RealTime-Glo MT Cell Viability Assay in HepG2 cells - 0 hour (AID 1224889); conditions: RealTime-Glo luminescence; series mostly up to 76.8 µM; further: nearly all actives have a fitted effect of over 50% in size
Method in brief: as §3

[8] = A CellTox Green Cytotoxicity Assay to monitor cytotoxicity in HepG2 cells - 8 hour (AID 1224890); conditions: CellTox Green fluorescence; series mostly up to 76.8 µM; further: nearly all actives have a fitted effect of over 45% in size
Method in brief: as §2

[9] = qHTS RealTime-Glo MT Cell Viability Assay in HEK293 cells - 24 hour (AID 1224886); conditions: RealTime-Glo luminescence; series mostly up to 76.8 µM; further: nearly all actives have a fitted effect of over 50% in size
Method in brief: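 Viability tracked continuously by luminescence as live cells reduce a prosubstrate for NanoLuc; HEK293 cells preincubated 5 h, compound-treated at 37 C, and read at 0, 8, 16, 24, 32 and 40 h.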

[10] = A CellTox Green Cytotoxicity Assay to monitor cytotoxicity in HEK293 cells - 8 hour (AID 1224884); conditions: CellTox Green fluorescence; series mostly up to 76.8 µM; further: nearly all actives have a fitted effect of over 35% in size
Method in brief: as §1
Potency means the concentration at half of the fitted maximal effect.

Row | SMILES | Potency [1] | Potency [2] | Potency [3] | Potency [4] | Potency [5] | Potency [6] | Potency [7] | Potency [8] | Potency [9] | Potency [10]
1 | Oc1c(Cl)cc(Cl)c2cccnc12 | 5.35 µM (active) | inactive | 9.52 µM (active) | inactive | inactive | inactive | inactive | inactive | – | –
2 | Cc1[nH]cnc1C[C@H]1CCc2c(C)c3ccccc3n2C1=O | 47.8 µM (active) | inactive | 38 µM (active) | – | – | inactive | – | – | 33.8 µM (active) | –
3 | CCCCC(CC)COC(=O)c1ccccc1C(=O)O (centres undefined) | inactive | inactive | inactive | inactive | inactive | inactive | – | inactive | – | –
4 | OCCN(CCO)c1nc(N2CCCCC2)c2nc(N(CCO)CCO)nc(N3CCCCC3)c2n1 | 19 µM (active) | 23.9 µM (active) | 23.9 µM (active) | inactive | – | 12 µM (active) | inactive | 23.9 µM (active) | – | –
5 | C1CCCC1 | inactive | inactive | inactive | inactive | inactive | inactive | inactive | – | inactive | –
6 | CCCCCCCCCCCCCCCS(=O)(=O)Oc1ccccc1 | inactive | inactive | inactive | inactive | – | inactive | inactive | inactive | – | –
7 | CC(C)(C)CC(C)(C)c1ccc(OCCOCC[N+](C)(C)Cc2ccccc2)cc1 | 38.9 µM (active) and 21.3 µM (active) | inactive | 27.5 µM (active) and 15.1 µM (active) | 54.9 µM (active) and 21.3 µM (active) | – | 48.9 µM (active) and 26.8 µM (active) | inactive | 26.8 µM (active) | 19.5 µM (active) and 9.52 µM (active) | –
8 | CCCCCCCCCOC(=O)c1ccc(O)cc1 | 38.3 µM (active) | inactive | 48.3 µM (active) | – | 38.3 µM (active) | 38.3 µM (active) | inactive | inactive | 38.3 µM (active) | –
9 | On1ccccc1=S | 1.22 µM (active) | inactive | 0.385 µM (active) | – | – | inactive | inactive | inactive | 3.85 µM (active) | –
10 | COc1cc(-c2ccc(N=C=O)c(OC)c2)ccc1N=C=O | inactive | inactive | inactive | inactive | inactive | inactive | inactive | – | inactive | –
11 | NC(=O)CC[C@@H]1NC(=O)[C@H](Cc2ccccc2)NC(=O)[C@H](Cc2ccc(O)cc2)NC(=O)CCSSC[C@@H](C(=O)N2CCC[C@H]2C(=O)N[C@@H](CCCN=C(N)N)C(=O)NCC(N)=O)NC(=O)[C@H](CC(N)=O)NC1=O | inactive | inactive | inactive | inactive | inactive | inactive | inactive | inactive | inactive | –
12 | N#CC1(c2ccc(F)cc2)CCC(=O)CC1 | inactive | inactive | inactive | inactive | inactive | inactive | – | inactive | inactive | –
13 | O=c1[nH]sc2ccccc12 | 54.9 µM (active) | inactive | 34.7 µM (active) | 21.9 µM (active) | 49 µM (active) | – | inactive | 49 µM (active) | 38.9 µM (active) | –
14 | O=[N+]([O-])c1cc([N+](=O)[O-])c2ccc(S(=O)(=O)O)cc2c1O | inactive | inactive | inactive | inactive | inactive | inactive | – | inactive | inactive | –
15 | CCCCCCCCCCCCCCCCCC[N+](C)(C)Cc1ccccc1 | 24.8 µM (active) | inactive | 22.1 µM (active) | – | 24.8 µM (active) | 22.1 µM (active) | – | 55.5 µM (active) | 6.23 µM (active) | –
16 | COC(=O)c1cc(Cl)ccc1OC | inactive | inactive | inactive | inactive | inactive | inactive | inactive | inactive | inactive | –
17 | Oc1ccc2cc(SSc3ccc4cc(O)ccc4c3)ccc2c1 | 43.7 µM (active) and 19.5 µM (active) | inactive | inactive | inactive | – | – | inactive | inactive | 49 µM (active) | –
18 | COc1ccc(C(=O)/C(Br)=C\C(=O)O)cc1 | 30.9 µM (active) | inactive | 13.8 µM (active) | – | – | inactive | inactive | inactive | 38.9 µM (active) | –
19 | Cc1onc(-c2c(Cl)cccc2Cl)c1C(=O)N[C@@H]1C(=O)N2[C@@H]1SC(C)(C)[C@@H]2C(=O)O | inactive | inactive | inactive | inactive | – | inactive | inactive | inactive | inactive | –
20 | Cc1ccc2oc(CN(Cc3ccccc3)C(=O)Nc3c(F)cc(F)cc3F)c(-c3ccc(Cl)cc3)c2c1 | inactive | inactive | inactive | – | – | inactive | inactive | inactive | inactive | –

Row | SMILES | Potency [1] | Potency [2] | Potency [3] | Potency [4] | Potency [5] | Potency [6] | Potency [7] | Potency [8] | Potency [9] | Potency [10]
21 | CC(C)(C)C(=O)OCOC(=O)C1N2C(=O)CC2S(=O)(=O)C1(C)C (centres undefined) | inactive | inactive | inactive | inactive | – | inactive | inactive | – | inactive | –
22 | O=C1C=CC(=O)N1 | 17.8 µM (active) | inactive | 20 µM (active) | 25.2 µM (active) | 15.9 µM (active) | 22.5 µM (active) | inactive | 50.3 µM (active) | 12.6 µM (active) | –
23 | COC(=O)C1=C(C)NC(C)=C(C(=O)OCCc2ccc(N3CCN(C(c4ccccc4)c4ccccc4)CC3)cc2)C1c1cccc([N+](=O)[O-])c1 (centres undefined) | inactive | inactive | inactive | inactive | inactive | inactive | inactive | inactive | inactive | –
24 | C/C=C1/C(=O)C[C@H]2[C@@H]3CCC4=CC(=O)CC[C@]4(C)[C@H]3CC[C@]12C | inactive | inactive | 48.8 µM (active) | – | 24.5 µM (active) | inactive | 0.435 µM (active) | inactive | 48.8 µM (active) | –
25 | CC(C)(C)c1ccc(C(=O)O)cc1 | inactive | inactive | inactive | inactive | inactive | inactive | inactive | inactive | inactive | –
26 | CCCCC(CC)COP(=O)(O)OCC(CC)CCCC (centres undefined) | 43.6 µM (active) | inactive | – | inactive | inactive | 38.9 µM (active) | – | inactive | – | –
27 | CS(=O)(=O)CCNCc1ccc(-c2ccc3ncnc(Nc4ccc(OCc5cccc(F)c5)c(Cl)c4)c3c2)o1 | inactive | inactive | – | 21.3 µM (active) | 21.3 µM (active) | inactive | – | inactive | 21.3 µM (active) | inactive
28 | CC(=O)S[C@@H]1CC2=CC(=O)CC[C@]2(C)[C@H]2CC[C@@]3(C)[C@@H](CC[C@@]34CCC(=O)O4)[C@H]12 | inactive | inactive | 54.9 µM (active) | – | – | inactive | inactive | – | – | –
29 | CCCC/C=C/CCCCO | inactive | inactive | – | inactive | inactive | inactive | inactive | inactive | inactive | –
30 | C[C@H](CCC(=O)O)[C@H]1CC[C@H]2[C@@H]3CC[C@@H]4C[C@H](O)CC[C@]4(C)[C@H]3CC[C@]12C | inactive | inactive | – | inactive | inactive | inactive | inactive | inactive | inactive | inactive
31 | NC(=NCCCCCCN=C(N)/N=C(\N)Nc1ccc(Cl)cc1)/N=C(\N)Nc1ccc(Cl)cc1 | 19.4 µM (active) [middle of 4 runs] | inactive | – | 43.4 µM (active) and 31.5 µM (active) and 24.4 µM (active) | – | – | inactive | – | 10.9 µM (active) [middle of 5 runs] | 35.3 µM (active) and 54.6 µM (active)
32 | CCCCCCCC(=O)[O-].CCCCCCCC(=O)[O-].[Zn+2] | inactive | – | inactive | inactive | – | inactive | inactive | inactive | inactive | inactive
33 | N=C1N=C(N)c2ccccc21 | inactive | inactive | – | – | inactive | inactive | inactive | inactive | 24.5 µM (active) | inactive
34 | CCOC(=O)O[C@]1(C(=O)OCCl)CC[C@H]2[C@@H]3CCC4=CC(=O)C=C[C@]4(C)[C@H]3[C@@H](O)C[C@@]21C | inactive | inactive | inactive | – | inactive | inactive | 3.38 µM (active) | inactive | – | –
35 | CCC(Cl)C(Cl)C(Cl)CC(Cl)C(Cl)C(C)Cl (centres undefined) | inactive | – | inactive | inactive | – | inactive | – | – | inactive | inactive
36 | Cc1cc(CCN2CCN(c3nsc4ccccc34)CC2)cc2c1NC(=O)CC2(C)C | 49 µM (active) | inactive | – | 54.9 µM (active) | 21.9 µM (active) | 49 µM (active) | inactive | – | 6.92 µM (active) | –
37 | CC[C@H]1O[C@]2(CC[C@@H]1C)C[C@@H]1C[C@@H](C/C=C(\C)C[C@@H](C)/C=C/C=C3\CO[C@@H]4[C@H](O)C(C)=C[C@@H](C(=O)O1)[C@]34O)O2 | 48.5 µM (active) | – | 27.3 µM (active) | 43.3 µM (active) | 43.3 µM (active) | 48.5 µM (active) | inactive | 48.5 µM (active) | 34.4 µM (active) | inactive
38 | Oc1ccc(N=Nc2ccccc2)cc1 | 44.2 µM (active) | inactive | – | inactive | 19.8 µM (active) | – | – | inactive | 17.6 µM (active) | –
39 | CCc1cc(Cc2cc(CC)c(N)c(CC)c2)cc(CC)c1N | inactive | inactive | – | inactive | 27.5 µM (active) | inactive | inactive | inactive | 27.5 µM (active) | –
